The subject of this assay is HL-60(TB) leukemia. Briefly: NCI-60 one-dose screen, 48 h (100 = growth as untreated, 0 = no growth, -100 = all killed). The following applies: 10 µM unless noted.

“And” between values parts separate entries of the source, which are not always exact repeats. Equal entries are not always repeated. Compounds without any hit were thinned out: in the full panel of roughly 83,000, 20% have a hit.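 In brief: 96-well plates, 48 h treatment, single concentration, percent growth endpoint.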 The source made the active and inactive calls. Rule for the calls: active = growth percent below 10; inactive = the rest.

As to `C=CCc1cc(OC)c(O)c(OC)c1`, the growth was 109% (inactive).

`NC(N)=N/N=C/c1ccc(-c2ccc(-c3ccc(Cl)cn3)s2)cc1`: the growth was 97.8% (inactive). Next, `COC12C=C/C(=C(/C(=O)OCc3ccncc3)C(=O)CCCCCCCCC3(OC)C=C/C(=C(/C(=O)OCc4ccncc4)C(=O)CCCCCCCC1)O3)O2`: -22.9% (active); `Cn1c(N)c(N=O)c(=O)n(C)c1=O`: 105% (inactive) and 89.8% (inactive); `COc1ccc(C2=C(c3cn(C)c4ccccc34)C(=O)OC2)cc1OC`: 7.26% (active). With `CN1CCN(Cc2ccc3c(NNC(=O)c4ccccc4)nc4cc(F)ccc4n23)CC1`, the growth was 7.8% (active).

Consider `CCCNC(=O)Oc1ccc(/C(=C(\C)c2ccccc2)c2ccc(OCCN3CCCCC3)cc2)cc1`, for which the growth is 63.1% (inactive). The same measure for `Cc1ccc(NC(=S)NNC(=S)NNc2ccccc2)cc1C`: 20.4% (inactive). With `Nc1c(C(=O)Nc2cccc3ccccc23)sc2nc3c(cc12)C(=O)CCC3`, the growth was 3.95% (active). Next, `CC1=C/C(=C(\c2ccc(N(C)C)cc2)c2ccc([N+](C)(C)C)cc2)C=CC1=[N+](C)C`: 98.6% (inactive); `O=c1c2cc(F)ccc2sc2c(N3CCCCC3)nc3ccccc3c12`: 102% (inactive).

For the compound `COc1cccc(C2=NN3C(C2)c2cc(Br)cc(OC)c2OC32CCN(Cc3ccccc3)CC2)c1` (stereo not drawn), the growth is 103% (inactive). For `CCN1CCC2(CC1)OC(c1ccccc1)C(c1ccccc1)O2` (stereo not drawn), the growth was 103% (inactive). On to `O=C(Nc1nc2ccccc2[nH]1)C(=O)Nc1nc2ccccc2[nH]1`, for which the growth was 99.7% (inactive).

In the case of `CN(C)c1ccc(/C=C(\C#N)c2ccccc2)cc1`, the growth is -9.62% (active) and 16% (inactive) and 9.8% (active). `CCc1cc2c(c3ccc(C(=O)CBr)cc13)CCCC2`: the growth is 97.7% (inactive). As to `Cc1cc(C(=O)NN)c(C#N)c(=O)[nH]1`, the growth is 111% (inactive).

Regarding `CCc1ccccc1NC(=O)/C(C#N)=C/c1ccc(OC)cc1`, the growth is 138% (inactive). The same measure for `COc1cc(C2CC(c3ccccc3)=NN2C=O)ccc1Oc1ccnc2cc(Cl)ccc12` (stereo not drawn): 33.5% (inactive); for `CCC1OC(OC)C=CC1=O` (stereo not drawn): 77% (inactive); for `CCCCCCCCCCCCCCCCC(C(=O)O)C(O)(CC(=O)O)C(=O)O` (stereo not drawn): 94.6% (inactive) and -8.25% (active). The same measure for `CN(C)CCOc1ccc(-c2nc3ccc(-c4nc5ccc(N6CCN(C)CC6)cc5[nH]4)cc3[nH]2)cc1`: 72.1% (inactive).

`COC(=O)[C@]1(C)CCC[C@]2(C)[C@H]3C[C@H]4C(C(C)C)=C[C@]3(CC[C@H]21)[C@H]1[C@@H]4[C@@H](OCCC#N)CC[C@@H]1OCCC#N`: the growth was 2.28% (active).

The values are drawn from PubChem BioAssay (NCI).
